AmpC no deterg – qHTS Inhibitors of AmpC Beta-Lactamase (assay without detergent); Potency, µM (doses to about 57.1 µM), most hits filed as inhibitors; P00811; 330,000 tested, 0.52% active; AmpC nitrocefin hydrolysis, absorbance 480 nm, 0.0001% Triton; note: nearly all actives have a fitted effect of over 20% in size
Target sequence (P00811 whole entry, looked up): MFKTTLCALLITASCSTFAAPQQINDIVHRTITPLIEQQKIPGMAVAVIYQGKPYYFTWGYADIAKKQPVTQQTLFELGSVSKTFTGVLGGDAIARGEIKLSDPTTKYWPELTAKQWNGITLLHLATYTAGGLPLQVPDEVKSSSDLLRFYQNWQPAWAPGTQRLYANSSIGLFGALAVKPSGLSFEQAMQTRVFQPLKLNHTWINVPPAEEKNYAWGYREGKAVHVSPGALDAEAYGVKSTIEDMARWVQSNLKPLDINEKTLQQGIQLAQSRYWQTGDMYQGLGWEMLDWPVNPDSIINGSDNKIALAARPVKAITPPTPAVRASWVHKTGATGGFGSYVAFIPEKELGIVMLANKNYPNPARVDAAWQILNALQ
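20 mM phosphate pH 7.0 + 0.01% (detergent screen) or 0.0001% Triton X-100; 5.3 nM AmpC reagent; cpd preinc 15 min RT; nitrocefin (800 uM stock) to start; A480 q20 s × 4 min; Activity was normalised to no-enzyme and no-compound control wells.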
NS1 function inh – qHTS Assay for Inhibitors of Influenza NS1 Protein Function. 270,000 tested, 0.4% active. Potency, µM (doses to about 46.1 µM); calls by dose curve; note: actives are rising curves; nearly all actives have a fitted effect of over 50% in size
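Compounds were scored for reversing the slow growth caused by influenza A NS1 in S. cerevisiae, measured by optical density at 600 nm. Assay medium contained 2% galactose at pH 6.0; NS1-free yeast of the same strain were the positive control.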
AmpC detergent – qHTS Inhibitors of AmpC Beta-Lactamase (assay with detergent). AmpC hydrolysis of nitrocefin, absorbance 480 nm, 0.01% Triton. 370,000 tested, 0.041% active. Potency, µM (doses to about 114 µM), most hits filed as inhibitors. P00811; note: nearly all actives have a fitted effect of over 25% in size
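AmpC (5.3 nM in the dispensed reagent) in 20 mM phosphate pH 7.0 with 0.01% (detergent screen) or 0.0001% Triton X-100 was preincubated with compounds for 15 min at room temperature. Nitrocefin was then added from an 800 uM solution, and hydrolysis was followed at 480 nm.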
CHX counter – Cycloheximide Counterscreen for Small Molecule Inhibitors of Shiga Toxin; cell reporter, cycloheximide protein synthesis inhibition counterscreen; max response, %; 300,000 tested, 12% active; AID 2314, 2010; in the data active = max response mostly above about 13%, no sharp cut-off; inactive = mostly below about 14%; note: read at 38.3 µM for the half of the compounds with a filed dose
Shiga toxin inh – A qHTS for Small Molecule Inhibitors of Shiga Toxin; Vero cells, Shiga toxin protein synthesis inhibition reporter; AID 2315, 2010; 290,000 tested, 9.2% active; inhibition, % at 38.7 µM; in the data active = inhibition mostly above about 28%, no sharp cut-off; inactive = mostly below about 43%
Large screens that a line does not name were inactive. This is one part of a sample in which hits are shown more often than they occur. Unless noted, calls come from the whole dose curve; as a rule, active = well fitted curve in the direction sought with a large enough effect; inconclusive = small, poorly fitted or top-dose-only effect, or another doubt; inactive = no such curve, though single readings can be large; an effect the other way counts as inactive or inconclusive.

COC(=O)COC(=O)c1ccccc1NC(=O)c1ccccc1	none
O=C(CCc1ccccc1)Nc1cc(Cl)ccc1O	none
COc1ccc(-n2cnc3sc(-c4ccccc4)cc3c2=O)cc1	AmpC detergent inconclusive, CHX counter 43
N/N=C1/c2ccccc2N[C@H]1OC(=O)Nc1cccc(Cl)c1	none (no result: AmpC no deterg, AmpC detergent, CHX counter, Shiga toxin inh)
CC(C)N(Cc1ccc(F)cc1)C(=O)c1cc2ccccc2oc1=O	CHX counter 43, Shiga toxin inh 55
CCOC(=O)c1cnc2c(-c3ccc(F)cc3)cnn2c1C(F)(F)F	CHX counter 17.4, Shiga toxin inh 27.5
O=C(CCS(=O)(=O)c1nc(-c2ccc3c(c2)OCO3)cc(C(F)(F)F)n1)Nc1ccc(Br)cc1	none (no result: AmpC no deterg, NS1 function inh, CHX counter, Shiga toxin inh)
CCOc1cc(C2C(C(=O)Nc3ccccc3)=C(C)Nc3ncnn32)cc(Br)c1O (stereo not drawn)	none (no result: AmpC no deterg, NS1 function inh, CHX counter, Shiga toxin inh)
CCOC(=O)c1c(-c2ccccc2)oc2cc(Br)c(OCc3ccccc3)cc12	none (no result: AmpC no deterg, NS1 function inh, CHX counter, Shiga toxin inh)
CCCCOc1ccc(-c2nnc(-c3ccncc3)o2)cc1	CHX counter 16.5
Cc1ccnc(NC(=S)NC(=O)/C=C/c2ccc(Cl)cc2)c1	CHX counter 25.6, Shiga toxin inh 25.8
COc1ccc(CCNC(=O)CCCCn2c(=O)c3ccccc3n(Cc3ccc(Cl)cc3)c2=O)cc1OC	none (no result: AmpC no deterg, NS1 function inh, CHX counter, Shiga toxin inh)
COC(=O)c1ccc(CSCC(=O)Nc2cc(OC)cc(OC)c2)o1	none
CC1=C(/C=C/C(=C/C=C/C(C)=C/C(=O)O)c2ccc(C)cc2)C(C)(C)CCC1	CHX counter 61, Shiga toxin inh 91 (no result: AmpC no deterg, NS1 function inh, AmpC detergent)
Cc1cc(NC(=O)COc2ccccc2C)no1	CHX counter 46, Shiga toxin inh 110
Cc1cn2c(=O)cc(COc3ccc(Cl)cc3)nc2s1	none (no result: AmpC no deterg, NS1 function inh, CHX counter, Shiga toxin inh)
O=C(Nc1ccc(F)cc1F)c1cc(Cl)sc1Cl	AmpC detergent inconclusive, CHX counter 30.0
Cc1ncc(CC(=O)n2cc(C(=O)c3cc(F)ccc3O)cn2)s1	CHX counter 34, Shiga toxin inh 45
COc1ccc(C(=O)/C=C/Nc2ccc(S(=O)(=O)Nc3nc(C)cc(C)n3)cc2)c(OC)c1	none
O=C(Nc1ccc2c(c1)OCO2)O[C@@H]1C[C@H]2CCCC(=O)N3CC[C@@H](C1)[C@@H]23	none
CC(/C=N/NC(=O)c1ccc(Br)cc1)=C\c1ccccc1	none
COc1cccc(-c2nnc(-c3ccc(C(F)(F)F)cc3)o2)c1	AmpC detergent inconclusive, CHX counter 27, Shiga toxin inh 49
Cc1ccc(S(=O)(=O)CCC(=O)OCc2cc(=O)oc3cc(C)ccc23)cc1	none (no result: NS1 function inh, AmpC detergent, CHX counter, Shiga toxin inh)
Cc1ccccc1NC(=O)COC(=O)CC1CCCC1	none (no result: NS1 function inh, CHX counter, Shiga toxin inh)
O=C(c1cnn(-c2ccccc2)c1)c1cc(F)ccc1O	CHX counter 43, Shiga toxin inh 83
CNC(=S)N/N=C/c1cn(CCOc2cccc(OC)c2)c2ccccc12	AmpC no deterg inconclusive, Shiga toxin inh 103
Cc1cccc(-c2cc(C(=O)O)c3c(-c4ccc(F)cc4)[nH]nc3n2)c1	none (no result: AmpC no deterg, NS1 function inh, CHX counter, Shiga toxin inh)
Cc1ccc(OCc2nc(C#N)c(NCCCn3ccnc3)o2)cc1	none
COc1ccc(C2/C=C\CN(C(=O)c3ccc(C)cc3)C(C)C(=O)N2Cc2ccc(F)cc2)cc1 (stereo not drawn)	CHX counter 83.5, Shiga toxin inh 144.3 (no result: AmpC no deterg, NS1 function inh, AmpC detergent)
COc1ccc(CC(=O)Nc2cccc(C(=O)O)c2C)cc1	AmpC no deterg 3.98µM, NS1 function inh inconclusive, CHX counter 15.3
CCOc1ccc(-c2nnc(-c3ccccc3)o2)cc1	AmpC detergent inconclusive, CHX counter 28.9, Shiga toxin inh 77.0
O=C(NCc1ccc(-c2nc3ccccc3s2)cc1)c1ccc(Br)o1	CHX counter 28, Shiga toxin inh 40
O=C(Nc1ccccc1F)N1CCc2ccccc2C1	CHX counter 57, Shiga toxin inh 84
CCCc1cc(-c2nc(-c3ccc(Cl)cc3)cs2)ccn1	none
Cc1cccc2cc3c(nc12)-c1ccccc1C3=O	CHX counter 17.3, Shiga toxin inh 42.6
COc1ccc(C(=O)N/N=C(/C)c2ccc(N3CCCCC3)cc2)cc1	CHX counter 30, Shiga toxin inh 74
CC(C)(C)c1ccc(C(=O)NCCOc2ccccc2F)cc1	Shiga toxin inh 34
COC(=O)c1ccc(-c2ccc(F)cc2)nc1C	AmpC detergent inconclusive, CHX counter 112, Shiga toxin inh 73
CCOC(=O)Cc1csc(NC(=O)c2csc(C)c2)n1	CHX counter 28, Shiga toxin inh 35
Cc1cccc(N=C/C(C(=O)C(F)(F)F)=C(\O)c2ccco2)c1	none
CN(CC(=O)O/N=C(\N)c1ccc([N+](=O)[O-])cc1)S(=O)(=O)c1ccc2ccccc2c1	none
COc1ccc(-c2cn3nc(N4CCCC(C(=O)NCc5ccc(Cl)cc5)C4)sc3n2)cc1 (stereo not drawn)	none (no result: AmpC no deterg, NS1 function inh, CHX counter, Shiga toxin inh)
COc1ccccc1C(=O)NCCOc1ccc(C(C)(C)C)cc1	none
Cc1cc(C)nc(NC(=O)CSc2ncccn2)n1	none
COc1ccc(C2Nc3ccccc3NC3=C2C(=O)CC(C)(C)C3)cc1O (stereo not drawn)	CHX counter 24, Shiga toxin inh 70
O=C(c1cc(-c2cccs2)on1)N1CCCc2ccccc21	AmpC detergent inconclusive, CHX counter 38.9, Shiga toxin inh 73.4
COc1ccccc1CNC(=O)c1cccn1-c1nnc(N2CCCCC2)s1	none (no result: AmpC no deterg, NS1 function inh, CHX counter, Shiga toxin inh)
Cc1ccc(C(=O)NCCCN2CCOCC2)c(C)c1	CHX counter 20
COCCn1c(C)cc(/C=C2/NC(=O)N(Cc3ccc(C)cc3)C2=O)c1C	none
Cc1ccc(-c2cc(-c3ccccc3)no2)c(O)c1	CHX counter 43.1
COc1ccccc1/C=N\Nc1ccccc1[N+](=O)[O-]	CHX counter 48.9, Shiga toxin inh 73.0
N#C/C(=C(/O)c1ccc(Cl)cc1)c1nc2ccccc2[nH]1	none
CC(/C=N/N1CCN(c2ccccc2)CC1)=C\c1ccco1	AmpC detergent inconclusive, CHX counter 43.7
c1ccc(C(c2cccc3c2ccc2ccccc23)[C@H](c2ccccc2)c2cccc3c2ccc2ccccc23)cc1 (stereo partly drawn)	none (no result: AmpC no deterg, AmpC detergent, CHX counter, Shiga toxin inh)
Cc1cc(C(=O)NCc2cccs2)c(C)o1	none
C/C(=N\NC(=O)c1cccnc1)c1ccc(C)c([N+](=O)[O-])c1	none (no result: NS1 function inh)
N/C(=N\N=C\c1ccc(O)c(O)c1)c1nonc1N	CHX counter 43.0, Shiga toxin inh 67.1
CC(=O)N1c2c(cc(Br)cc2S(=O)(=O)N2CCN(c3cccc(Cl)c3)CC2)CC1C (stereo not drawn)	none (no result: AmpC no deterg, NS1 function inh, CHX counter, Shiga toxin inh)
COc1ccc(Nc2nc(N)c3cc(OC)c(OC)cc3n2)cc1	none (no result: AmpC no deterg, NS1 function inh, CHX counter, Shiga toxin inh)
COc1ccc(C2CC(c3cccs3)=NN2S(C)(=O)=O)cc1 (stereo not drawn)	CHX counter 32, Shiga toxin inh 121
Cc1cccc(NC(=O)c2cc(Cl)sc2Cl)c1C	none
O=C(NCCc1ccccn1)c1cncc(Br)c1	CHX counter 20
CCN(CC)C(=S)SCC(=O)c1ccc(Br)cc1	CHX counter 107.0, Shiga toxin inh 166.9
